Results taken from PubChem BioAssay AID2014 (Sanford-Burnham Center for Chemical Genomics, 2009).
Screen size: about 290,000 compounds; about 3,000 (1%) were called active. The sample holds actives, similar compounds and a random draw of the others, so the mix is not that of the screen. The rule behind the calls is not given here.

Target: Polyadenylate-binding protein 1 (Homo sapiens) (UniProt P11940)
Test: PABP poly(A) RNA binding inhibitors, primary screen, biochemical, fluorescence polarization, uHTS (AID 2014);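 note: calls also rest on retests at 20 µM and on dose response follow-up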
Settings: stronger effect = higher value

Sequence of Polyadenylate-binding protein 1 (Homo sapiens) (P11940 whole entry, looked up): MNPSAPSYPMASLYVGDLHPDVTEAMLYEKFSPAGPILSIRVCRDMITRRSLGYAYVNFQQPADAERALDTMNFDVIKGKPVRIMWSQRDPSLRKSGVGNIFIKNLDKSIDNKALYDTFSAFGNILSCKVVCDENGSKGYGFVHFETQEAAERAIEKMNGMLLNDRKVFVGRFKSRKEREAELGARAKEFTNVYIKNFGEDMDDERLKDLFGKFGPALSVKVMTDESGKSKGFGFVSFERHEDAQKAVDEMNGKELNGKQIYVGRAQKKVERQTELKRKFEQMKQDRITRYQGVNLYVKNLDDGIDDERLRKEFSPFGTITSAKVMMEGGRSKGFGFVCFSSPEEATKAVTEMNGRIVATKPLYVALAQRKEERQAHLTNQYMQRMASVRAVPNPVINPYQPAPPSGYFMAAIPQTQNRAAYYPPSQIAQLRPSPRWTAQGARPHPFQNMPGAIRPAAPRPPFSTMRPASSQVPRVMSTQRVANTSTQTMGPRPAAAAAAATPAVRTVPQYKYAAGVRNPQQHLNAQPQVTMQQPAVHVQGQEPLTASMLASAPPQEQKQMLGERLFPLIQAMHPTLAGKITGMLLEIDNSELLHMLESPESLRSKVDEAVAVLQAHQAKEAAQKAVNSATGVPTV

Structure (SMILES) | inhibition (at 35 µM) | inhibition (confirmation repeats, at 20 µM)
O=C(CCN1C(=O)[C@@H]2Cc3ccccc3CN2C1=O)NCc1ccccc1 | 1.7% (inactive) | 
C[C@@H]1CC[C@@]2(OC1)O[C@H]1C[C@H]3[C@@H]4CC=C5C[C@@H](O)[C@H](O)C[C@]5(C)C4CC[C@]3(C)[C@H]1[C@@H]2C (some centres undefined) | 7.2% (inactive) | 
C[C@H]1[C@H]2c3nc4ccccc4n3C[C@H]1ON2C1CCCCC1 | -0.1% (inactive) | 
CNc1nc(-c2ccccc2)cc(-c2ccccc2)n1 | 4.7% (inactive) | 
CN1/C(=C\C=C2\N=C(c3ccc(F)cc3)OC2=O)C(C)(C)c2ccccc21 | 120% (active) | 105%
Cc1cc(=O)[nH]c(SCc2cc(Cl)ccc2OC(F)F)n1 | 0.2% (inactive) | 
Cc1cccc(-c2nnc(SCC(=O)O)n2Cc2ccccc2)c1 | 0.6% (inactive) | 
CN1CCCC(OC(=O)COc2ccc(Br)cc2)C1 (centres undefined) | 0.4% (active) | 55%
Cc1nnc(NC(=O)/C=C/c2ccco2)s1 | -3.5% (inactive) | 8.4%
CS(=O)(=O)N1CCN=C1SCc1ccc(F)cc1 | 0.3% (inactive) | 
O=C(O)c1ccc2c(=O)n3c(nc2c1)/C(=C/c1ccc(OC(F)F)cc1OC(F)F)CC3 | 5.3% (inactive) | 
O=C(c1cc(-c2ccc(O)cc2)on1)N1CCOCC1 | 2.9% (inactive) | 
CN(C(=O)COC(=O)c1cc(-c2ccco2)nc2ccccc12)C1CCS(=O)(=O)C1 (centres undefined) | 77.7% (active) | 
COc1ccc(N2CCN(C(=O)c3ccccc3NC(=O)C3=C(C)OCCS3)CC2)cc1 | -6.5% (inactive) | 
Cc1ccc(C(C[N+](=O)[O-])c2c(C)cc3ccccn23)cc1 (centres undefined) | -2.2% (active) | 72.2%
CCCc1ccc(OCCNC(=O)c2ccccc2Br)cc1 | 1.2% (inactive) | 
COc1ccc(-n2c(-c3ccc(OC)c(OC)c3)n[nH]c2=S)cc1 | 4.9% (inactive) | 
O=C(OCc1cc(Cl)ccc1OC(F)F)c1cccnc1 | 16.1% (active) | 81.2%
Cc1c(-c2ccccc2)cn2c1-c1ccc(C)n1CC2 | 88.3% (active) | 
CN1/C(=c2/s/c(=C3/C(=O)N(c4ccccc4)NC3=Nc3ccccc3)n(C)c2=O)C(C)(C)c2ccccc21 | 79.2% (active) | 
O=C(Cc1ccccc1)n1nc(-c2ccccc2)nc1NCc1ccco1 | -0.2% (inactive) | 
Cc1cc(C)c(C#N)c(SCc2[nH]nc3c2C(c2ccccc2)C(C#N)=C(N)O3)n1 (centres undefined) | -7.3% (inactive) | 
O=C(CNC(=O)c1ccc(Br)o1)NCC1CCCO1 (centres undefined) | -3.6% (inactive) | 
CCn1cc(C(=O)N2CC(C)CC(C)C2)c(=O)c2cc(S(=O)(=O)N3CCCC3)ccc21 (centres undefined) | -11.3% (inactive) | 

Structure (SMILES) | inhibition (at 35 µM) | inhibition (confirmation repeats, at 20 µM)
CO/N=C(\N)c1ccc([N+](=O)[O-])cc1 | -0.6% (inactive) | 
CCOC(=O)c1ccccc1NC(=O)COC(=O)CCC(=O)N1CCOCC1 | -1.1% (inactive) | 
COc1ccc(OC)c(-n2c(-c3ccn[nH]3)n[nH]c2=S)c1 | -4.8% (inactive) | 
N/C(=N\OS(=O)(=O)c1cccc([N+](=O)[O-])c1)c1ccncc1 | -9.3% (active) | 74.6%
CCOc1ccc(N(CC)S(=O)(=O)c2cccc3nsnc23)cc1 | 51% (inactive) | 37.2%
COc1cc(C(=O)Nn2c(CC(C)C)nc3ccccc3c2=O)cc(OC)c1OC | 1.2% (inactive) | 
Cc1cccc(OCC(=O)NC2CC(C)(C)NC(C)(C)C2)c1 | 6.7% (inactive) | 
CCOC(=O)CNC(=O)CSc1nc2cccnc2n1CC | 23.1% (inactive) | 
C=CCNc1nnc(C)c2ccccc12 | -0.7% (inactive) | 
COc1cccc(/C=C2/SC(=S)N(CC(=O)NC3C=CS(=O)(=O)C3)C2=O)c1 (centres undefined) | 8.2% (inactive) | 
COc1ccc([N+](=O)[O-])cc1N(CC(=O)Nc1ccccc1C(=O)N1CCOCC1)S(C)(=O)=O | -5.6% (inactive) | 
Fc1cccc(Cl)c1CSc1ccc(-c2ccco2)nn1 | -6.6% (inactive) | 
c1ccc(CCC2=NCCn3cccc32)cc1 | 67.5% (active) | 
COc1ccc(Nc2cc(Cl)ccc2C(=O)O)cn1 | 72.3% (active) | 106%
CCC(=O)N1CCCc2ccccc21 | 59.1% (active) | 
O=C(CCN1CCCO1)N1CCCC(N2CCN(c3cccc(C(F)(F)F)c3)CC2)C1 (centres undefined) | -17.5% (inactive) | 
O=C(CCc1c[nH]c2ccccc12)NCCOc1ccccc1 | 3.3% (inactive) | 
CC(C)c1ccc(S(=O)(=O)N2CCC3(CC2)OCCO3)cc1 | -6.1% (inactive) | 
Cc1ccsc1-c1cc(C(=O)O)c2c(ccc3ccccc32)n1 | 20.2% (inactive) | 
CCn1c(=S)sc2c(=O)n(CC(=O)Nc3ccc(OC)cc3)c(C)nc21 | -6.5% (inactive) | 
COc1ccc(C(=O)NC2=NCCS2)c(OC)c1 | -7.6% (inactive) | 
CC1(C)CC(=O)NC=C(c2ccccc2)C1 | -9.5% (inactive) | 
O=C(CCNS(=O)(=O)c1cccs1)N1CCN(c2ccc(F)cc2)CC1 | 2.5% (inactive) | 
O=C(NCc1ccco1)/C(=C/c1ccco1)NC(=O)c1ccccc1 | -4% (inactive) | 

Structure (SMILES) | inhibition (at 35 µM) | inhibition (confirmation repeats, at 20 µM)
CCOc1ccccc1/C=c1\sc2nc(-c3ccco3)nn2c1=O | 53% (active) | 
Cc1cccc(C)c1N1C(=O)CN(Cc2ccccc2)C1=S | 8.2% (inactive) | 
CCc1cccc(C)c1NC(=O)CSc1nnc(-c2ccco2)n1N | -0.1% (inactive) | 
O=C(OCc1cc2ccccc2[nH]c1=O)c1cccnc1 | -2.2% (inactive) | 
CCC1S/C(=N/N=C/c2ccco2)NC1=O (centres undefined) | -11% (inactive) | 
Nc1ccc(C(=O)NCc2ccccc2)cc1 | 3.4% (inactive) | 
COc1ccc(CCNC(=O)c2ccccc2OCc2ccccc2)cc1 | -3.4% (inactive) | 
CC(NC(=O)c1cc(=O)[nH]c2ccccc12)c1ccc(F)cc1F (centres undefined) | 12.3% (inactive) | 
Cc1cc(C)cc(OCC(=O)NNC(=O)CCN2C(=O)c3ccccc3C2=O)c1 | 116% (active) | 74.1%
CC1(C(=O)N/N=C/c2cc3c(cc2Br)OCO3)CC1(Br)Br (centres undefined) | -5.1% (inactive) | 
O=C(NCC(=O)N1CCN(c2ccccc2F)CC1)c1cccs1 | 7.4% (inactive) | 
COc1cc(/C=C/C(=O)N2CCc3ccccc3C2)cc(OC)c1OC | 2.6% (inactive) | 
CC1(C)CC(=O)C(C2c3ccccc3S(=O)(=O)c3ccccc32)C(=O)C1 | 62.9% (active) | 
Cc1ccc(C(=O)OC2CCCN(C)C2)cc1 (centres undefined) | -1.5% (inactive) | 
CCOC(=O)CC1COCCN1C(=O)c1cc(COc2ccc(F)c(F)c2)on1 (centres undefined) | 1.8% (inactive) | 
COc1ccc(C(CNCC(=O)Nc2ccccc2F)N(C)C)cc1 (centres undefined) | -7.5% (inactive) | 
Cc1cc(C)c2nc(-c3ccco3)cc(C(=O)O)c2c1 | 91.2% (active) | 
Cc1onc(C(=O)Nc2ccc3c(c2)OCO3)c1[N+](=O)[O-] | 1.4% (inactive) | 
C/C(=N\Nc1nncc2ccccc12)c1ccc(Cl)c([N+](=O)[O-])c1 | 2% (inactive) | 
Cc1ccc2nc3c(cc(C(=O)NCCc4ccccc4)c(=N)n3CC3CCCO3)c(=O)n2c1 (centres undefined) | 83.3% (active) | 
CCOc1ccc(S(=O)(=O)Nc2ccc(OC)nc2)cc1 | 9.7% (inactive) | 
COC(OC)c1ccnc(SCc2ccccc2Cl)n1 | -6.4% (inactive) | 
CN1/C(=C\C(=O)c2oc3ccccc3c2N)C(C)(C)c2ccccc21 | 15.4% (inactive) | 
CCOC(=O)C1=C(C)NC(=S)NC1c1cccs1 (centres undefined) | 3.2% (inactive) | 

Structure (SMILES) | inhibition (at 35 µM) | inhibition (confirmation repeats, at 20 µM)
COc1ccc(C)cc1-n1nnnc1SCC(=O)c1cc(C)n(Cc2ccco2)c1C | 51.1% (active) | 
COc1ccc(OC)c(-n2nnnc2SCC(=O)Nc2cc(C)ccc2OC)c1 | 2.6% (inactive) | 
CNS(=O)(=O)c1cccc(C(=O)NCC2CCCCC2)c1 | 1% (inactive) | 
O=C1CC(NNc2ccccc2)C(=O)N1c1cccc(Cl)c1 (centres undefined) | -2.5% (inactive) | 
CCOC(=O)c1c(C)[nH]c2c1-c1ccccc1C(=O)C2=O | -3.9% (inactive) | 
COc1ccc(C(=O)Nc2ccc(C3(C#N)CCCC3)cc2)cc1OC | -5.5% (inactive) | 
Cc1c(C2=CCN(S(=O)(=O)c3ccc(Cl)cc3)CC2)c2ccccc2n1C | 4.5% (active) | 95.9%
O=C(NCCCc1ccccc1)C(=O)NCC1OCCN1S(=O)(=O)c1ccccc1 (centres undefined) | 10.1% (inactive) | 
CCOc1ccc(N=Cc2c(O)n(-c3cccc(C)n3)c(=O)c3ccccc23)cc1 | -1.3% (inactive) | 
O=C(OCC1O[C@@H](OC(=O)c2cc(O)c(O)c(O)c2)[C@@H](OC(=O)c2cc(O)c(O)c(O)c2)[C@@H](OC(=O)c2cc(O)c(O)c(O)c2)[C@@H]1OC(=O)c1cc(O)c(O)c(O)c1)c1cc(O)c(O)c(O)c1 (some centres undefined) | 88.2% (active) | 
O=C(/C=C/c1ccco1)NC(=S)N1CCCCC1 | 1.1% (inactive) | 
CCC(=O)Nc1ccc(S(=O)(=O)Nc2c(NC)c3ccccc3oc2=O)cc1 | 0.6% (inactive) | 
CN(C)CCCNC(=S)N1CCC(c2nc3ccccc3[nH]2)CC1 | -6% (inactive) | 
COc1ccc(NC(=O)CCN2C(=O)/C(=C/c3ccc4c(c3)OCO4)SC2=S)cc1 | 28.4% (inactive) | 
CC(=O)NC(Cc1ccc(F)c(F)c1)C(=O)NC1CCN(C(=O)c2ccc(C)cc2)CC1 (centres undefined) | 1.9% (inactive) | 
O=c1ccc2cc(S(=O)(=O)Nc3ccccc3F)ccc2o1 | -1.5% (inactive) | 
CC(NC(=O)CCCC1CCCCC1)c1ccc(S(N)(=O)=O)cc1 (centres undefined) | -0.5% (inactive) | 
CC1=NN(C(N)=S)C(=O)C1N=Nc1cc(Cl)ccc1Cl (centres undefined) | 11.1% (inactive) | 
CC(C)Nc1ccc(-n2nc3ccccc3[n+]2[O-])cc1 | 1% (inactive) | 
CSc1nc(-c2ccco2)nn1C(=O)CCc1ccccc1 | 7.1% (inactive) | 
COc1ccc(NC(=O)c2cc([N+](=O)[O-])ccc2NC(=O)CNC2CCCCC2C)c(OC)c1 (centres undefined) | 9.1% (inactive) | 
O=C(NCc1cccc(CNC(=O)Nc2cccc(O)c2)c1)Nc1cccc(O)c1 | 3.3% (inactive) | 
